The values that follow come from PubChem BioAssay (NCATS).

Experiment [1] addresses Bile acid receptor (Homo sapiens) (UniProt Q96RI1). In words: qHTS assay for small molecule antagonists of farnesoid X receptor signaling (AID 588526). Further: on the % scale 0 is the no-effect control and ±100 the full control effect. A digest of the protocol:
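Concentration-response titrations were fitted to the Hill equation for half-maximal inhibition and maximal response, with data normalised to 50 uM chenodeoxycholic acid and DMSO control wells. Cells: FXR-UAS-bla HEK293T, dialyzed FBS.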
(In general: qHTS replaces the single test concentration by a dilution series.)

Experiment [2] has as its target Glucocorticoid receptor (Homo sapiens) (UniProt P04150). Briefly: qHTS assay for small molecule agonists of glucocorticoid receptor signaling (AID 588532; active means well fitted curve in the direction sought with a large enough effect in the signal ratio, with a control signal flat; the % refers to the signal ratio;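 further: 100% = dexamethasone at 0.1 µM and 0% = DMSO only wells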). The settings on record: HeLa MMTV-bla, beta-lactamase ratio, agonist, 18 h; stronger effect = higher value; percent of dexamethasone control, DMSO zero. An outline of the steps: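 Stimulation of a glucocorticoid response element-driven beta-lactamase gene was measured in HeLa cells. Responses were scaled between DMSO basal and 0.1 uM dexamethasone, then fitted for half-maximal stimulation.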

Experiment [3] is described as follows: qHTS assay for small molecule antagonists of peroxisome proliferator-activated receptor delta signaling (AID 588535; active means well fitted inhibition curve with a large enough effect in the signal ratio, with a control signal flat, not every such curve was filed as active; the % refers to the signal ratio;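 on max response: cells co-treated with a PPAR-delta agonist as stimulator during compound exposure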). The settings on record: HEK293T PPARd-UAS-bla, beta-lactamase FRET ratio, 18 h; 460 nm channel. An outline of the steps:
(§1)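 GeneBLAzer PPAR-delta-UAS-bla HEK293T cells in medium with 2% charcoal/dextran FBS were preincubated 5 hrs at 37 C, then given compounds, incubated 18 hrs at 37 C, and read by CCF4 beta-lactamase fluorescence; IC50 from Hill fits.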

The target of experiment [4] is Peroxisome proliferator-activated receptor delta (Homo sapiens) (UniProt Q03181). The experiment is described as above. A digest of the protocol: as §1
Sequence of Peroxisome proliferator-activated receptor delta (Homo sapiens) (Q03181 whole entry, looked up): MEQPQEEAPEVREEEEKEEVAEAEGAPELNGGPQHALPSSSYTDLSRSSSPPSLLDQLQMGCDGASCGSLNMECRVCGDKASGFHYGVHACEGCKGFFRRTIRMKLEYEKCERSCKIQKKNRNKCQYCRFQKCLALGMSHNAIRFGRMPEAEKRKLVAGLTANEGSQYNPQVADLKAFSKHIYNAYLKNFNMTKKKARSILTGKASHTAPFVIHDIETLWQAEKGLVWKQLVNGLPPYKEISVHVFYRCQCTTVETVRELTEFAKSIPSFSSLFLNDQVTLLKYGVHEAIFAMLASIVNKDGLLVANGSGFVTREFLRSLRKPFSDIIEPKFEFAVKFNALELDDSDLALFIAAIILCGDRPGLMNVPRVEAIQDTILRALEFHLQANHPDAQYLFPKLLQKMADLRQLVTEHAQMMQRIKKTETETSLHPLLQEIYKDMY
In experiment [5] the target is Vitamin D3 receptor (Homo sapiens) (UniProt P11473). Briefly: qHTS assay for small molecule antagonists of vitamin D receptor signaling (AID 588541).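 Further: receptor activated by calcitriol during compound treatment; series mostly up to about 77 µM; on the % scale 0 is the no-effect control and ±100 the full control effect.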 A digest of the protocol: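 VDR-UAS-bla HEK293T cells (2000/well, 2% charcoal-stripped FBS) were treated with titrated compounds plus 1-alpha,25-dihydroxyvitamin D3 (50 nM or 3 nM final) for 16 h at 37 C. CCF4 beta-lactamase fluorescence was read; Hill fits gave IC50.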
Sequence of Vitamin D3 receptor (Homo sapiens) (P11473 whole entry, looked up): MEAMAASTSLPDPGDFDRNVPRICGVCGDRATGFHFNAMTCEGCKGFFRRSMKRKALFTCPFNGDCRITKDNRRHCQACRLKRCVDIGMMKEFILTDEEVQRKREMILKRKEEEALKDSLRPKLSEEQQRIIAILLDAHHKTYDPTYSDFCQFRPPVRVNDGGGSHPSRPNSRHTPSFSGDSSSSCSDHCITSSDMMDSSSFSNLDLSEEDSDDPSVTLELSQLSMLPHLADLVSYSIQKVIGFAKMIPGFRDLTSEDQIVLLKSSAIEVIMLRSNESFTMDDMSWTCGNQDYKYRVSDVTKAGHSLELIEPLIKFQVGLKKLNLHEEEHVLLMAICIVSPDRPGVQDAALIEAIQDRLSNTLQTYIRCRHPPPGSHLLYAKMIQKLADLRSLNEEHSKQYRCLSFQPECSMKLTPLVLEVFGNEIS

For experiment [6] the target is unchanged. Briefly: qHTS assay for small molecule agonists of vitamin D receptor signaling (AID 588543).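 Further: 0% = DMSO basal and 100% = reference agonist control.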 An outline of the steps:
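Agonist-mode beta-lactamase reporter: HEK293T VDR-UAS-bla cells in charcoal-stripped 2% FBS, compound series 16 h 37 C, CCF4 2 h RT. EC50 from Hill fit, scaled against DMSO and 50 nM calcitriol control.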

Experiment [7] can be described thus: qHTS assay for small molecule agonists of retinoid X receptor alpha signaling (AID 588544).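 On activation: 0% = DMSO basal wells and 100% = reference agonist.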 Conditions: HEK293T RXRa-UAS-bla, beta-lactamase reporter, 18 h; 530 nm emission.
The target in experiment [8] is Retinoic acid receptor RXR-alpha (Homo sapiens) (UniProt P19793). The experiment is described as above.
Sequence of Retinoic acid receptor RXR-alpha (Homo sapiens) (P19793 whole entry, looked up): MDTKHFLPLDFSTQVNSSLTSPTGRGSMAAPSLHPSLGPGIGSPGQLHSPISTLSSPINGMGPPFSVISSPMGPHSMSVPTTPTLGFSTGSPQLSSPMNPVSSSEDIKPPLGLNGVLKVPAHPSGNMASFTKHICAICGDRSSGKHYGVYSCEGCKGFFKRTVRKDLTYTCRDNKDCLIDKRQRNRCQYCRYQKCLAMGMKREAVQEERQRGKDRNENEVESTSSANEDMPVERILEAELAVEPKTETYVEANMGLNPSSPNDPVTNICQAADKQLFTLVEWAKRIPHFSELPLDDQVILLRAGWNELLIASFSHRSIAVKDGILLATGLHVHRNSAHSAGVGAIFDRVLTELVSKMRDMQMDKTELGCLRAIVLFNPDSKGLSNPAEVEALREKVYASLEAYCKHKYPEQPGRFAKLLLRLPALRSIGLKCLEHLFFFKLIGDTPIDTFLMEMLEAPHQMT
In experiment [9] the target is Thyroid hormone receptor beta (Homo sapiens) (UniProt P10828). In words: qHTS assay for small molecule agonists of thyroid hormone receptor beta signaling (AID 588545). An outline of the steps: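 HEK 293 TR-UAS-bla; agonist mode; 18 hrs, 37 C; CCF4, ex 405/em 460 and 530 nm; norm. T3 10 nM = 100%, DMSO = 0%; Hill fit → EC50, efficacy.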
Sequence of Thyroid hormone receptor beta (Homo sapiens) (P10828 whole entry, looked up): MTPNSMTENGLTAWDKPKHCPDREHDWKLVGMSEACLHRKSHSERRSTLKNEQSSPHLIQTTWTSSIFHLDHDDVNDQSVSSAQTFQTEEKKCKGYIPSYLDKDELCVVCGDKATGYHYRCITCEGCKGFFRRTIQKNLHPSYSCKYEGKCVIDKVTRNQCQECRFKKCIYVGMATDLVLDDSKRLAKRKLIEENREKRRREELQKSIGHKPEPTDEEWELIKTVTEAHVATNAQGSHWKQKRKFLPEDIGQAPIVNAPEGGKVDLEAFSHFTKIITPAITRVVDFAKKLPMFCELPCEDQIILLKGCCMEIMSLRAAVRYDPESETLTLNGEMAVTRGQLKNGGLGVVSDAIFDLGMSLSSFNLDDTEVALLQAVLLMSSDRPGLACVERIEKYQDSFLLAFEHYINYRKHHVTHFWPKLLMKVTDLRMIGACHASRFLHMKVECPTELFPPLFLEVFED
The nature of experiment [10]: qHTS assay for small molecule antagonists of retinoid X receptor alpha signaling (AID 588546; active means well fitted inhibition curve with a large enough effect in the signal ratio, with a control signal flat, not every such curve was filed as active; the % refers to the signal ratio;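 further: cells stimulated with 9-cis-retinoic acid as agonist; on the % scale 0 is the no-effect control and ±100 the full control effect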). The settings on record: HEK293T RXRa-UAS-bla, beta-lactamase ratio, antagonist mode; measured here: W530 green channel, cytotoxicity proxy. A digest of the protocol: (§2)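 Beta-lactamase reporter inhibition, read as CCF4 fluorescence ratio (ex 405, em 460/530 nm) after 2 h at RT. HEK293T UAS-bla cells, 2500/well, were stimulated with 9-cis-RA at 500 or 100 nM final alongside test compound for 18 h at 37 C.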

The target in experiment [11] is Retinoic acid receptor RXR-alpha (Homo sapiens) (UniProt P19793). The experiment is described as above. The settings on record: HEK293T RXRa-UAS-bla, beta-lactamase ratio, antagonist mode. An outline of the steps: as §2
In experiment [12] the target is Thyroid hormone receptor beta (Homo sapiens) (UniProt P10828). Briefly: qHTS assay for small molecule antagonists of thyroid hormone receptor beta signaling (AID 588547; active means well fitted inhibition curve with a large enough effect in the signal ratio, with a control signal flat, not every such curve was filed as active; the % refers to the signal ratio;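 further: cells stimulated with 0.4 nM T3 agonist during compound exposure; series mostly up to about 77 µM; on the % scale 0 is the no-effect control and ±100 the full control effect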). The settings on record: TR-UAS-bla HEK293, beta-lactamase ratio, antagonist mode, 18 h. A digest of the protocol:
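TR-UAS-bla GripTite HEK293 cells in 2% charcoal/dextran FBS medium were preincubated 4 h at 37 C, given compound (0.59 nM to 92 uM) plus 0.4 nM T3 (final) for 18 h, then CCF4 for 2 h at RT; Hill fit gave IC50.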

In experiment [13] the target is Voltage-gated inwardly rectifying potassium channel KCNH2 (Homo sapiens) (UniProt Q12809). Briefly: qHTS Assay for Small Molecule Inhibitors of the Human hERG Channel Activity (AID 588834; active means well fitted inhibition curve with a large enough effect;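 further: top concentration of the series differs between compounds; on the % scale 0 is the no-effect control and ±100 the full control effect; lower thallium flux fluorescence means stronger hERG block; nearly all actives have a fitted effect of over 50% in size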). An outline of the steps: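 Kinetic FDSS fluorescence; U2OS + hERG BacMam (~100 virus particles/cell); FluxOR Tl+ flux; ~10 min cpd; AC50 (Hill).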
Sequence of Voltage-gated inwardly rectifying potassium channel KCNH2 (Homo sapiens) (Q12809 whole entry, looked up): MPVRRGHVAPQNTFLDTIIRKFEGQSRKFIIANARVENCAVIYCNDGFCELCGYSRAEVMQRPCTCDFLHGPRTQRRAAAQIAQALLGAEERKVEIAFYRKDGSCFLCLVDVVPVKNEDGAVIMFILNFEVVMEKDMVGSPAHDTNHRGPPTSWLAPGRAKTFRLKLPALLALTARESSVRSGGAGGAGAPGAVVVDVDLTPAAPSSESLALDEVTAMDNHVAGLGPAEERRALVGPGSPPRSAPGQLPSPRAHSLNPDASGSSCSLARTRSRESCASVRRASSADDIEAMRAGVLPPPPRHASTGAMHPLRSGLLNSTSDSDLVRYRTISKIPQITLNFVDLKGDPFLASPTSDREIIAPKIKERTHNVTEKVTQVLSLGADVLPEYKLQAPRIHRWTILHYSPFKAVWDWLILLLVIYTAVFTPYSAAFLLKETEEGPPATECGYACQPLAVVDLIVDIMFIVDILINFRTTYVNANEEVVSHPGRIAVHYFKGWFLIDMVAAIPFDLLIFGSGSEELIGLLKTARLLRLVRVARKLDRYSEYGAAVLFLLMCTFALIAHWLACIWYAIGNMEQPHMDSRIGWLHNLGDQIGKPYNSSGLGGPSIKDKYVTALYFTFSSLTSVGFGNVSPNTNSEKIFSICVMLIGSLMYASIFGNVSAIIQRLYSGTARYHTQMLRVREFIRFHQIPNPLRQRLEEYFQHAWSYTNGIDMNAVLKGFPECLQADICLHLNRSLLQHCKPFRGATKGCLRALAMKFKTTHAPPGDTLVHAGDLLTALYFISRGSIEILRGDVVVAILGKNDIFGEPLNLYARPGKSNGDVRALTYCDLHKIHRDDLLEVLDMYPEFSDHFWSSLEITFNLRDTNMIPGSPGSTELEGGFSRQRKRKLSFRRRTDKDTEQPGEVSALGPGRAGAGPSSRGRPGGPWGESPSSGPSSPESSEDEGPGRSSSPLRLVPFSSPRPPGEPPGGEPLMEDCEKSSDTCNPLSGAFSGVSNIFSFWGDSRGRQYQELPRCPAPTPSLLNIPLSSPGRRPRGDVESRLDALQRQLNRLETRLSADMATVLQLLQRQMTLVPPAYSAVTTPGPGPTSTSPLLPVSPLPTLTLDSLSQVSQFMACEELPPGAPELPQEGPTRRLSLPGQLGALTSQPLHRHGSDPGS
Experiment [14] is described as follows: qHTS assay for small molecule agonists of the antioxidant response element (ARE) signaling pathway (AID 651741; active means well fitted activation curve with a large enough effect in the signal ratio; the % refers to the signal ratio; further: % of control where 0% means no effect). An outline of the steps:
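ARE-bla HepG2 cells (beta-lactamase reporter under ARE control) were plated at 2,000 cells/well, preincubated 5 h at 37 C/5% CO2, then treated with DMSO-dissolved compounds for 16 h at 37 C; LiveBLAzer B/G FRET substrate added, fluorescence read after 2 h at room temperature.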

Experiment [15] can be described thus: qHTS assay for small molecule activators of the p53 signaling pathway (AID 651743; active means well fitted activation curve with a large enough effect in the signal ratio, not every such curve was filed as active; the % refers to the signal ratio; further: series mostly up to about 92 µM; % of control where 0% means no effect). Conditions: HCT-116 p53RE-bla, beta-lactamase FRET ratio, 16 h; stronger effect = higher value. An outline of the steps:
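p53RE-bla HCT-116 cells with a stably integrated beta-lactamase reporter under p53 response elements were plated, rested 5 hours at 37 C/5% CO2, then exposed to compounds in DMSO for 16 hours at 37 C. LiveBLAzer B/G FRET substrate was read after 2 hours at room temperature.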

Experiment [16] can be described thus: qHTS assay for small molecule activators of the nuclear factor-kappa B (NF-kB) signaling pathway (AID 651749; active means well fitted activation curve with a large enough effect in the signal ratio; the % refers to the signal ratio; further: series mostly up to about 77 µM; % of control where 0% means no effect). The settings on record: NF-kB-bla ME-180 cells, beta-lactamase FRET ratio, 16 h; stronger effect = higher value. An outline of the steps:
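ME-180 cells stably carrying a beta-lactamase reporter under an NF-kB response element were exposed to compound or DMSO vehicle for 16 hr at 37C, 5% CO2. Pathway activation was read by FRET, since reporter expression disrupts FRET.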

Experiment [17] deals with Peroxisome proliferator-activated receptor gamma (Homo sapiens) (UniProt P37231). In words: qHTS assay for small molecule antagonists of peroxisome proliferator-activated receptor gamma signaling (AID 588537; active means well fitted inhibition curve with a large enough effect in the signal ratio, with a control signal flat, not every such curve was filed as active; the % refers to the signal ratio;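 further: reporter cells co-stimulated with 50 nM rosiglitazone agonist during compound treatment; % of control where 0% means no effect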). A digest of the protocol:
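PPAR-gamma-UAS-bla HEK293 cells (3000/well, 1% charcoal/dextran-stripped FBS) were preincubated 6-6.5 h at 37 C, given titrated compounds, then stimulated with 50 nM rosiglitazone for 16 h. Beta-lactamase activity was read with CCF4 dye; IC50 came from Hill fits.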

For experiment [18] the target is unchanged. In words: qHTS assay for small molecule agonists of peroxisome proliferator-activated receptor gamma signaling (AID 588536; active means well fitted curve in the direction sought with a large enough effect in the signal ratio, with a control signal flat, not every such curve was filed as active; the % refers to the signal ratio;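 further: 0% = DMSO basal wells and 100% = rosiglitazone at 2 µM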). An outline of the steps:
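PPAR-gamma-UAS-bla HEK293 cells in medium with 1% charcoal/dextran-treated FBS were exposed to compounds for 16 h at 37 C. Beta-lactamase activity was read with CCF4 substrate (405 nm excitation, 460/530 nm emission).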

Experiment [19] addresses Glucocorticoid receptor (Homo sapiens) (UniProt P04150). Briefly: qHTS assay for small molecule antagonists of glucocorticoid receptor signaling (AID 588533; active means well fitted inhibition curve with a large enough effect in the signal ratio, with a control signal flat, not every such curve was filed as active; the % refers to the signal ratio). A digest of the protocol: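 Antagonist-mode qHTS: compound titrations added to GRE-bla HeLa cells, then dexamethasone 2 nM final; 18 h, 37 C. CCF4 FRET fluorescence normalized to dexamethasone and DMSO; IC50 from Hill fit.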

Results filed as inconclusive are left out. Activity calls are given as the source filed them. Unless noted, the call rests on the fitted dose curve.

Sequence of Bile acid receptor (Homo sapiens) (Q96RI1 whole entry, looked up): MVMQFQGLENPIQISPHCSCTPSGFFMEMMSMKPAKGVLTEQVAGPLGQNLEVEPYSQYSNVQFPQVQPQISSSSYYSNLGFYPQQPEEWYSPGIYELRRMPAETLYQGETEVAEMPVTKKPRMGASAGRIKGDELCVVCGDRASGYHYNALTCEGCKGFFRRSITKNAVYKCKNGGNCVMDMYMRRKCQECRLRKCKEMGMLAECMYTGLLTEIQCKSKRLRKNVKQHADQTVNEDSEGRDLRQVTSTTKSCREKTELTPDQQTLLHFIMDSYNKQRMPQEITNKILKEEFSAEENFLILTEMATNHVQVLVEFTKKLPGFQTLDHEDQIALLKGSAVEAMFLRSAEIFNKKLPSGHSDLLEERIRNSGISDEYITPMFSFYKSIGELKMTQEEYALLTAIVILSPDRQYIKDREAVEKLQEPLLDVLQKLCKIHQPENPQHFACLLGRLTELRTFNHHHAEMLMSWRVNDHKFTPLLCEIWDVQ
Sequence of Glucocorticoid receptor (Homo sapiens) (P04150 whole entry, looked up): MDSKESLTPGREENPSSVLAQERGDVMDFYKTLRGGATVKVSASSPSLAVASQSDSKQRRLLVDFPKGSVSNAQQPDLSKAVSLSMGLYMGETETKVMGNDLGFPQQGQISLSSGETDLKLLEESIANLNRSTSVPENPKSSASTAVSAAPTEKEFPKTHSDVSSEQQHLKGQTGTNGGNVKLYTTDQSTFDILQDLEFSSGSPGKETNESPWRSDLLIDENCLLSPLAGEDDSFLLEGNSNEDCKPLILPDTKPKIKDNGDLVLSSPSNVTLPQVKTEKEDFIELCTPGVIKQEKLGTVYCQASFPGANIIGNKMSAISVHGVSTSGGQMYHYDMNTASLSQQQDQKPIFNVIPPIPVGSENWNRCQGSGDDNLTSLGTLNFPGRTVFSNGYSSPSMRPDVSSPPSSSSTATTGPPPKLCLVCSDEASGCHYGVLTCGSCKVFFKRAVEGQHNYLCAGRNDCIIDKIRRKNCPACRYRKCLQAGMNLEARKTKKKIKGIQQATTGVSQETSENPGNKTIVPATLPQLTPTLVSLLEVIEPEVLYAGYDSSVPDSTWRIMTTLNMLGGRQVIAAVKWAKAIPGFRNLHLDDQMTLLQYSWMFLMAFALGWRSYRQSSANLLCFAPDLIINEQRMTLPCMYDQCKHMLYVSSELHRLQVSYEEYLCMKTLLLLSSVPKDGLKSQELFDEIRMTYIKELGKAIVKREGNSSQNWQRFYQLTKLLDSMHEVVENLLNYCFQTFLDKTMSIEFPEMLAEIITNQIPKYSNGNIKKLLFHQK
Sequence of Peroxisome proliferator-activated receptor gamma (Homo sapiens) (P37231 whole entry, looked up): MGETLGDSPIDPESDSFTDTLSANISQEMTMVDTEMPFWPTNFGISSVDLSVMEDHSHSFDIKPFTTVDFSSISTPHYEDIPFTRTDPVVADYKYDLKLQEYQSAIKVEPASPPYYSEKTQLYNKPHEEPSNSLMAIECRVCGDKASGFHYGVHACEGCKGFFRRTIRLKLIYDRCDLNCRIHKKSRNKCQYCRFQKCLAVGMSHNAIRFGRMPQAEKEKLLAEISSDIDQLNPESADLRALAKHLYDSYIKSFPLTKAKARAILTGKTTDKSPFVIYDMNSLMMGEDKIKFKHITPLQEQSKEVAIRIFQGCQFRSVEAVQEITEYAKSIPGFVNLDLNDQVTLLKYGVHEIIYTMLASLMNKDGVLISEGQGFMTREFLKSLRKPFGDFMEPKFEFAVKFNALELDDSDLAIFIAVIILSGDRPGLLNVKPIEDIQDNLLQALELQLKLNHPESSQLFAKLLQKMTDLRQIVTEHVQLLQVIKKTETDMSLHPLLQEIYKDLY

In the case of `CCCCCO`, the compound was called inactive in experiment [1], in [5], in [6], in experiment [8] and in experiment [9]. For the same compound, the results for the activation in experiment [2], in [15] and in experiment [16] were 4.01% (inactive), 0.0408% (inactive) and -0.261% (inactive), respectively. In addition, the max response in experiment [3] was -5.82%; in experiment [7], -7.88%; in [10], -5.62%; in experiment [11] it was 1.09% (inactive). Also, the Potency entry in experiment [4], in [13] and in experiment [14] was “inactive” each time. In addition, the activity change % (negative = inhibition) in experiment [12] is 2.41% (inactive).
Turning to `C/C=C1\CC2C=CC1C2` (stereo not drawn), the compound was called inactive in experiment [1], in experiment [17], in experiment [5] and in [8]. Besides, the activation is 1.02% (inactive) in experiment [2], 0.178% (inactive) in [15] and -0.076% (inactive) in [16]. In addition, the max response in experiment [3] was -0.443%; in experiment [7], -9.1%; in [10], -2.6%; in experiment [11], 6.71% (inactive). For the same compound, the Potency entry in experiment [4], in [13] and in [14] was “inactive” each time. Besides, the activity change % (negative = inhibition) in [12] is 2.19% (inactive).
In the case of `CCCCCCCCCCCCC1CO1` (stereo not drawn), the compound was classed as inactive in [1], in [18], in experiment [17], in [8] and in [9]. Further, the activation is 0.241% (inactive) in experiment [2] and 0.702% (inactive) in [16]. Further, the max response in experiment [3] is -13.1%; in [7], -5.24%; in experiment [10], -6.03%; in experiment [11], 7.51% (inactive). The Potency result in [4] and in [13] was “inactive” each time. For the same compound, the activity change % (negative = inhibition) in experiment [12] was -0.964% (inactive).
With `NC(=O)/N=N/C(N)=O`, the outcome in [1], in experiment [19], in experiment [18], in experiment [17], in experiment [5] and in experiment [6] was inactive. Besides, the compound was classed as inactive in [9]. Also, the figures for the activation in experiment [2], in experiment [15] and in experiment [16] were 7.65% (inactive), -0.505% (inactive) and 2.36% (inactive), respectively. The max response is -25.3% in experiment [3], -17.5% in experiment [7], -9.97% in experiment [10] and -2.12% (inactive) in [11]. The Potency result in experiment [13] is “inactive”.
On to `C=CC(=O)OCCCC`, for which the call in [1], in experiment [19], in experiment [5], in [6] and in experiment [9] was inactive. For the same compound, the activation in experiment [2] was 6.23% (inactive); in experiment [15] it was -0.944% (inactive). For the same compound, the max response is -13.6% in [3], -9.05% in experiment [7], 3.81% in experiment [10] and -2.2% (inactive) in experiment [11]. The Potency entry in experiment [4], in [13] and in [14] was “inactive” throughout. Moreover, in experiment [12], the activity change % (negative = inhibition) was 1.99% (inactive).
On to `CCCCC(C=O)CC` (stereo not drawn), for which the compound was classed as inactive in experiment [1], in experiment [19], in experiment [18], in experiment [5], in experiment [6] and in experiment [8]. Besides, the compound was classed as inactive in experiment [9]. The activation in experiment [2] is -0.985% (inactive); in experiment [16] it was -0.855% (inactive). Besides, the max response in [3] was -2.18%; in [7] it was 4.08%; in [10], 2.69%; in experiment [11], 7.22% (inactive). Also, the Potency result in [4] and in experiment [14] was “inactive” each time. Moreover, in [12], the activity change % (negative = inhibition) was 14.6% (inactive).
As for `CC=O`, the compound was classed as inactive in [1], in experiment [19], in experiment [18], in [5], in [6] and in experiment [8]. Further, the outcome in [9] was inactive. Also, the activation in experiment [2] is -2.95% (inactive); in [15], 0.53% (inactive); in [16] it was 9.05% (inactive). Also, the max response in [3] was 23.9%; in [7], -8.77%; in experiment [10] it was -2.19%; in [11], -0.48% (inactive). Moreover, the Potency entry in experiment [4], in [13] and in experiment [14] was “inactive” in each case.
